Experiment [1] in a line: qHTS assay to identify small molecule agonists of the vitamin D receptor (VDR) signaling pathway - cell viability counter screen (AID 743224). Also: nearly all actives have a fitted effect of over 50% in size. Also: potency is read from the fitted curve at half-maximal effect. The essentials:
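Compounds were pin-transferred onto VDR-bla cells plated 4 h earlier; following 16 h incubation at 37C, cell viability was quantified by CellTiter-Glo luminescence after 30 min at room temperature.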
For orientation: Quantitative high-throughput screening tests each substance at several concentrations.

Experiment [2] can be described thus: qHTS assay to identify small molecule antagonists of the vitamin D receptor (VDR) signaling pathway - cell viability counter screen (AID 743225). Also: nearly all actives have a fitted effect of over 50% in size. The essentials:
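Compounds were pinned onto VDR-bla HEK 293T cells together with 1-alpha,25-dihydroxyvitamin D3 at 3 nM final. After 16 h at 37C and 5% CO2 plus the reporter readout, cell viability was measured by CellTiter-Glo luminescence (30 min, room temperature).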

Experiment [3] is described as follows: qHTS assay to identify small molecule agonists of the NFkB signaling pathway - cell viability counter screen (AID 1159515; calls by dose curve; also: nearly all actives have a fitted effect of over 55% in size; also: potency is read from the fitted curve at half-maximal effect). In outline: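 Parallel cytotoxicity counter screen in ME-180 cells carrying an NFkB-response-element beta-lactamase reporter, 2,000 cells/well. Compound exposure lasted 5 hr at 37 C, 5% CO2. Cell viability was quantified by CellTiter-Glo luminescence.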

A short description of experiment [4]: qHTS assay to identify small molecule agonists of the endoplasmic reticulum stress response signaling pathway - cell viability counter screen (AID 1159517; calls by dose curve; also: nearly all actives have a fitted effect of over 50% in size; also: potency is read from the fitted curve at half-maximal effect). In outline: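 After overnight attachment, ESRE-bla HeLa cells were treated with Tox21 library compounds for 5 hr. CellTiter-Glo luminescence, read 30 min post-addition at room temperature, reported viability.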

Experiment [5] in a line: qHTS assay to identify small molecule antagonists of the retinoid-related orphan receptor gamma (ROR-gamma) signaling pathway - cell viability counter screen (AID 1159520). Also: nearly all actives have a fitted effect of over 50% in size. Also: potency is read from the fitted curve at half-maximal effect. In outline: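 Cytotoxicity was read from cellular ATP (CellTiter-Glo luminescence) after 16 hr at 37 C with 1 uM doxycycline induction. The inducer was added 2 hr after compound transfer to Tet-on ROR gamma CHO cells.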

The nature of experiment [6]: qHTS assay to identify small molecule agonists of the AP-1 signaling pathway (AID 1159526; calls by dose curve).
The nature of experiment [7]: qHTS assay to identify small molecule agonists of the AP-1 signaling pathway - cell viability counter screen (AID 1159525; calls by dose curve; also: nearly all actives have a fitted effect of over 55% in size; also: potency is read from the fitted curve at half-maximal effect). In outline:
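Intracellular ATP by Cell Titer Glo luminescence (30 min, RT) in the same ME-180 AP-1-bla wells after the 5 h compound exposure at 37 °C. Normalised to tetra n-octyl ammonium bromide and DMSO controls.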

Experiment [8] addresses Retinoic acid receptor RXR-alpha (Homo sapiens) (UniProt P19793). The experiment is described as follows: qHTS assay to identify small molecule agonists of the RXR signaling pathway (AID 1159527; calls by dose curve; also: nearly all actives have a fitted effect of over 35% in size). The essentials: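 Using 9-cis retinoic acid as the reference agonist, chemicals were tested in HEK 293T cells […] for 16 hr; substrate loading lasted 2 hr at room temperature.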

Experiment [9] can be described thus: qHTS assay to identify small molecule agonists of the RXR signaling pathway - cell viability counter screen (AID 1159529). Also: nearly all actives have a fitted effect of over 50% in size. Also: potency is read from the fitted curve at half-maximal effect. In outline: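 Compounds dissolved in DMSO were pinned onto HEK 293T cells carrying a beta-lactamase reporter under RXR-alpha control and incubated 16 hr. Cytotoxicity was then quantified by CellTiter-Glo luminescence.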
Experiment [10] is described as follows: qHTS assay to identify small molecule antagonists of the retinoid acid receptor (RAR) signaling pathway - cell viability counter screen (AID 1159551). Also: nearly all actives have a fitted effect of over 35% in size. Also: potency is read from the fitted curve at half-maximal effect. The essentials: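 ATP-based viability, C3RL4 cells, 6 h at 37 C with 1 uM final retinol co-added after compound; luminescence read 30 min post CellTiter-Glo, RT.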
A short description of experiment [11]: qHTS assay to identify small molecule antagonists of the retinoic acid receptor (RAR) signaling pathway (AID 1159552; also: nearly all actives have a fitted effect of over 50% in size; also: potency is read from the fitted curve at half-maximal effect). The essentials:
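Test chemicals and DMSO controls were pin-transferred onto C3RL4 cells a day after seeding; retinol (1 uM final) followed at once. Luminescent reporter output was quantified after 6 hr of co-incubation and 30 min with detection reagent.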

Experiment [12] in a line: qHTS assay to identify small molecule agonists of the retinoic acid receptor (RAR) signaling pathway (AID 1159553). Also: potency is read from the fitted curve at half-maximal effect. In outline:
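Quantitative high-throughput format: the Tox21 10K library was tested on C3RL4 RARE-luciferase cells for 6 hr at 37 C and 5% CO2, with luminescence measured after a 30 min room-temperature reagent step.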

In experiment [13] the target is Nuclear receptor ROR-gamma (Homo sapiens) (UniProt P51449). The experiment is described as follows: qHTS assay to identify small molecule antagonists of the retinoid-related orphan receptor gamma (ROR-gamma) signaling pathway (AID 1159521). In outline: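 Test compounds were applied to Tet-on RORγ CHO cells 2 h ahead of doxycycline hyclate (1 uM final). Luciferase reporter activity was quantified by luminescence after 16 h at 37 C and 5% CO2.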

Experiment [14] can be described thus: qHTS assay to identify small molecule antagonists of the estrogen related receptor (ERR) signaling pathway (AID 1224819). The essentials:
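ERR reporter cell line (NTP) plated at 2,000 cells/well, settled 6 h at 37C/5% CO2, then exposed to LOPAC compounds for 18 h at 37C. One-Glo luciferase luminescence read after 30 min at room temperature.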

Experiment [15] is described as follows: qHTS assay to identify small molecule agonists of the estrogen related receptor (ERR) signaling pathway (AID 1224820). The essentials:
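Luminescence readout (One-Glo, 30 min RT) from NTP-supplied ERR cell line exposed to compounds for 18 h at 37 C. Cells seeded 2,000 per well and pre-incubated 6 h before pin-tool compound transfer.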

The nature of experiment [16]: qHTS assay to identify small molecule agonists of the estrogen related receptor signaling pathway with the pleiotropic PPARgamma coactivator (PGC) (AID 1224823). In outline: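 Luminescence readout (One-Glo, 30 min RT) from PGC/ERR cell line treated 18 h at 37 C with pin-tool-delivered DMSO compound solutions; cells plated 6 h before dosing. Quantitative HTS format.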

The nature of experiment [17]: qHTS assay to identify small molecule antagonists of the estrogen related receptor (ERR) signaling pathway - cell viability counter screen (AID 1224818).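 Also: series mostly up to about 46 µM; viability measured after 17.5 h of compound exposure.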 The essentials:
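Quantitative high-throughput viability counter screen in ERR cells. Compounds (DMSO) incubated 17.5 h at 37 C; read-out was CellTiter-Fluor fluorescence.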

Experiment [18] in a line: qHTS assay to identify small molecule antagonists of the estrogen related receptor signaling pathway with the pleiotropic PPARgamma coactivator (PGC) cell viability counter screen (AID 1224822; also: series mostly up to about 46 µM). The essentials:
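Cytotoxicity in the PGC/ERR cell line is assessed with CellTiter-Fluor, read as fluorescence intensity 30 min after reagent addition, following 17.5 h compound treatment at 37 C.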

“And” between values parts separate entries of the source, which are not always exact repeats. Identical values can stand only once. Results filed as inconclusive are left out. The source made the active and inactive calls. Unless noted, calls follow the shape of the dose curve; as a rule, active = well fitted curve in the direction sought with a large enough effect in the repeat runs; inconclusive = weak or mixed curves; inactive = no such curve, though single readings can be large; an effect the other way counts as inactive or inconclusive.

The values below come from PubChem BioAssay (Tox21).

Chain of Retinoic acid receptor RXR-alpha (Homo sapiens) (P19793 whole entry, looked up): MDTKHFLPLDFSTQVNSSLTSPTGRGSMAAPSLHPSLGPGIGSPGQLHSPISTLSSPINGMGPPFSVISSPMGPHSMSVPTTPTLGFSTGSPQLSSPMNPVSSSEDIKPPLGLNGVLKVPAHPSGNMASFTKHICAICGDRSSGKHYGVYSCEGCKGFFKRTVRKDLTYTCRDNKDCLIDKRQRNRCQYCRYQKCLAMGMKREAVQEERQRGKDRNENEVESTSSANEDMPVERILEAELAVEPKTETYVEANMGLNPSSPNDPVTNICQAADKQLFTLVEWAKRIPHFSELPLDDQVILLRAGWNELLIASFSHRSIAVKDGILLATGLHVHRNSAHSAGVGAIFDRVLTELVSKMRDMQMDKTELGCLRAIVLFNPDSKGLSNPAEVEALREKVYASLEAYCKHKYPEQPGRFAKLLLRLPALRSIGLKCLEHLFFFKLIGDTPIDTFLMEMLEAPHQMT

As for `CC(C)n1nc(-c2cc3cc(O)ccc3[nH]2)c2c(N)ncnc21`, the Potency in experiment [1] was 15 µM (active); in [4], 9.52 µM (active); in [5], 2.98 µM (active). Further, the Potency entry in [2], in experiment [3] and in experiment [6] was “inactive” each time.

`O=c1cccccc1O`: the Potency result in [2], in experiment [3], in experiment [4], in [5], in [7] and in [8] was “inactive” throughout. Further, the Potency entry in experiment [9], in experiment [10] and in experiment [11] was “inactive” in each case.

For `CSc1ccc2c(c1)C(N1CCN(C)CC1)Cc1ccccc1S2` (configuration not stated), the Potency in experiment [1] was 23.7 µM (active); in experiment [3], 23.9 µM (active); in experiment [4], 19 µM (active); in [9], 23.9 µM (active). The Potency result in experiment [5] and in experiment [10] was “inactive” in each case.

Regarding `Cc1ccc(-n2nc(C(C)(C)C)cc2NC(=O)Nc2ccc(OCCN3CCOCC3)c3ccccc23)cc1`, the Potency result in experiment [1], in experiment [2], in [3], in experiment [4], in [5] and in [6] was “inactive” each time. Further, the Potency entry in experiment [10] and in experiment [11] was “inactive” throughout. The Potency in experiment [12] is 18.8 µM (active).

As to `Fc1ccc(C(c2ccc(F)cc2)N2CCN(C/C=C/c3ccccc3)CC2)cc1`, the Potency was 29.8 µM (active) in [1], 23.7 µM (active) in experiment [13] and 19.6 µM (active) in experiment [14]. The Potency entry in experiment [3], in [4], in experiment [7], in experiment [6], in [10] and in experiment [11] was “inactive” in each case. For the same compound, the outcome in [15] and in experiment [16] was inactive.

In the case of `Cc1cccc(N(C)C(=S)Oc2ccc3c(c2)C2CCC3C2)c1` (configuration not stated), the Potency entry in [1], in [2], in experiment [3], in experiment [4], in experiment [5] and in experiment [7] was “inactive” each time. For the same compound, the Potency result in experiment [10] and in experiment [11] was “inactive” in each case.

Take `NNc1nc(-c2ccc(N)cc2)cs1`: the Potency entry in experiment [1], in experiment [2], in [3], in experiment [4], in [5] and in experiment [7] was “inactive” in each case. In experiment [9], the Potency result is “inactive”.

Take `O=[N+]([O-])c1cc([N+](=O)[O-])c2ccc(S(=O)(=O)O)cc2c1O`: the Potency entry in [1], in experiment [2], in experiment [3], in experiment [4], in experiment [5] and in experiment [7] was “inactive” in each case. Also, the Potency entry in experiment [9] and in experiment [10] was “inactive” throughout.

As to `CC(C)(C)CC(C)(C)c1ccc(OCCOCC[N+](C)(C)Cc2ccccc2)cc1`, the Potency is 38.9 µM (active) and 26.6 µM (active) in experiment [1]; 24.5 µM (active) in [3]; 21.9 µM (active) in experiment [4]; 54.4 µM (active) in experiment [5]; 24.5 µM (active) in [7]; 6.91 µM (active) and 4.77 µM (active) in experiment [9]. Further, the Potency in [10] was 61.1 µM (active); in [11], 43.2 µM (active) and 29.8 µM (active).

Regarding `CCC(CN)=C(c1ccccc1)c1ccccc1`, the Potency entry in [3], in experiment [4], in experiment [5], in experiment [7], in experiment [9] and in experiment [10] was “inactive” in each case.

`CCc1oc2ccccc2c1C(=O)c1cc(Br)c(O)c(Br)c1`: the Potency entry in [3], in experiment [4], in experiment [5], in experiment [10], in experiment [11] and in [12] was “inactive” in each case.

In the case of `CC(C)C(C)(C)C(C)(C)C(C)(C)S`, the Potency entry in [3], in experiment [4], in [5], in [7], in experiment [9] and in experiment [10] was “inactive” throughout. The Potency entry in [17] and in experiment [18] was “inactive” in each case.
